# According to PubChem BioAssay (NCATS):
# Values joined by “and” are separate entries in the source; they are usually repeats but may differ in a detail not shown here. Equal values may be shown once. Results filed as inconclusive are left out. A number with no mark means an inactive call. Active and inactive are the calls of the source. Calls follow the shape of the dose curve; as a rule, active = well fitted curve in the direction sought with a large enough effect; inconclusive = small, poorly fitted or top-dose-only effect, or another doubt; inactive = no such curve, though single readings can be large; an effect the other way counts as inactive or inconclusive.
# Assay: Quantitative highthroughput screen to assess conditional lethalithy of SEM cells grown in RPMI1640 with dialyzed fetal bovine serum (RPMI+ds) (AID 1963884); also: nearly all actives have a fitted effect of over 35% in size;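 as to viability: 100% = DMSO control wells and 0% = empty wells without cells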
# Conditions: SEM B-ALL cells, RPMI+dialyzed FBS, CellTiter-Glo viability, 48 h; series mostly up to 45.8 µM
# In short: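 Each medium arm—HPLM with 10% dialyzed FBS, or RPMI1640 with 5 mM glucose and 10% untreated or dialyzed FBS—was screened against an 11-point, 3-fold compound titration for 48 h at 37 °C, with CellTiter-Glo luminescence as endpoint.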
# Potency is read from the fitted curve at half-maximal effect.
row,Structure (SMILES),Potency
1,COc1cc2ncnc(-n3nc(-c4ccccn4)nc3N)c2cc1OC,2.35 µM (active)
2,CN(C)[C@@H](CCOc1cccc2ccccc12)c1ccccc1,inactive
3,NCCCC(O)(P(=O)(O)O)P(=O)(O)O,3.72 µM (active)
4,CN(C)c1nc(Cc2ccc(NC(=O)c3ccc4ccccc4c3)cc2)nc(Cl)c1CC(=O)O,inactive
5,CCc1c2c(nc3ccc(O)cc13)-c1cc3c(c(=O)n1C2)COC(=O)[C@]3(O)CC,0.0105 µM (active)
6,CCc1cccc(CC)c1NC(=O)N1Cc2[nH]nc(NC(=O)c3ccc(N4CCN(C)CC4)cc3)c2C1,1.66 µM (active)
7,OC[C@H]1OC(O)C[C@@H](O)[C@H]1O (stereo partly specified),inactive
8,CCN(CC)CCCCNc1ncc2c(n1)N(C)C(=O)N(c1c(Cl)c(OC)cc(OC)c1Cl)C2,14.8 µM (active)
9,Nc1nc2c(c(=O)[nH]1)N(C=O)[C@H](CNc1ccc(C(=O)N[C@@H](CCC(=O)O)C(=O)O)cc1)CN2,inactive
10,Nc1nc(Cl)nc2c1ncn2[C@@H]1O[C@H](CO)[C@@H](O)[C@H]1F,inactive
11,C[C@@H]1C[C@H]2[C@@H]3CCC4=CC(=O)C=C[C@]4(C)[C@@]3(Cl)[C@@H](O)C[C@]2(C)[C@@]1(OC(=O)c1ccco1)C(=O)CCl,inactive
12,C[N+](C)([O-])CCNc1ccc(NCC[N+](C)(C)[O-])c2c1C(=O)c1c(O)ccc(O)c1C2=O,0.743 µM (active)

# Assay: Cellular viability qHTS for adrenocortical cancer (ACC) cell line SW-13 (AID 1963989); also: nearly all actives have a fitted effect of over 65% in size;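 as to activity (max response): cells grown in serum-free medium with ITS supplement; % is scaled to controls: 0 for no effect and ±100 for the full control effect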
# Conditions: SW-13 ACC cells viability, CellTiter-Glo, 48 h; activity (max response): hits give low values
# In short: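 Luminescent ATP read-out (CellTiter-Glo, 20 min at room temperature) measured metabolically competent SW-13 cells after 48 h compound treatment. Final concentrations spanned up to 46 uM; bortezomib served as positive control.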
Structure (SMILES),Potency,activity (max response)
O=C(Nc1ncc(-c2cc(C(F)F)nn2-c2c(Cl)cccc2Cl)s1)C1CC1,0.316 µM (active),
Clc1ccc(C(Cn2ccnc2)OCc2ccc(Sc3ccccc3)cc2)c(Cl)c1 (stereo unspecified),31.6 µM (active),
O=C1CCC[C@@H]2[C@H]3CCC[N+]4([O-])CCC[C@@H](CN12)[C@@H]34 (stereo partly specified),,-8.5%
Nc1nccc(Oc2ccc(NC(=O)c3c[nH]cc(-c4ccc(F)cc4)c3=O)cc2F)c1Cl,8.91 µM (active),
CC(C)C(=O)Nc1ccc([N+](=O)[O-])c(C(F)(F)F)c1,,15.5%
O=C(Nc1ccc([N+](=O)[O-])cc1Cl)c1cc(Cl)ccc1O,142 nM (active) and 447 nM (active),
COc1ccccc1[C@H](c1cccc2ccccc12)[C@@](C)(C#N)C(=O)N1CCC(c2cccc(C(F)(F)F)c2)CC1,,-5.9%
Cc1cc(-c2ccc(CC(=O)Nc3ccc(-c4cccnc4)cc3)cc2)ccn1,,-19.6%
CCCCCCCCCCCC(CC1OC(=O)C1CCCCCC)OC(=O)C(CC(C)C)NC=O (stereo unspecified),,11.6%
COc1cc(OC)c(NC(=O)Nc2cc(C)on2)cc1Cl,,-19.6%
O=c1c(O)c(-c2ccc(O)c(O)c2)oc2cc(O)ccc12,,0.454%
CCC[C@H](Nc1nc(-c2ccc(NC(=O)NCC)c(OC)c2)ncc1C)c1cccnc1,0.224 µM (active),
O=C(O)CCCCC(CCSCc1ccccc1)SCc1ccccc1 (stereo unspecified),,-7.05%
COc1cc2ncnc(-n3nc(-c4ccccn4)nc3N)c2cc1OC,,10.9%
NCCCC(O)(P(=O)(O)O)P(=O)(O)O,,-4.27%
CCc1c2c(nc3ccc(O)cc13)-c1cc3c(c(=O)n1C2)COC(=O)[C@]3(O)CC,0.224 µM (active),
OC[C@H]1OC(O)C[C@@H](O)[C@H]1O (stereo partly specified),,7.09%
O=C(Nc1cccc2c(=O)cc(-c3nn[nH]n3)oc12)c1ccc(OCCCCc2ccccc2)cc1,,13.6%
Nc1nc(NCCNc2ncc(-n3ccnc3)c(-c3ccc(Cl)cc3Cl)n2)ccc1[N+](=O)[O-],,-10%
CCN(CC)CCCCNc1ncc2c(n1)N(C)C(=O)N(c1c(Cl)c(OC)cc(OC)c1Cl)C2,25.1 µM (active),
Nc1nc2c(c(=O)[nH]1)N(C=O)[C@H](CNc1ccc(C(=O)N[C@@H](CCC(=O)O)C(=O)O)cc1)CN2,,4.65%
CC1(COc2ccc3c(c2)ncn3-c2ccc3cccc(N4CCC(N)CC4)c3n2)COC1,25.1 µM (active),

# Assay: Cellular viability qHTS for adrenocortical cancer (ACC) cell line NCI-H295R (AID 1963990); also: nearly all actives have a fitted effect of over 60% in size
# Conditions: CellTiter-Glo ATP luminescence, 48 h; series mostly up to 46.1 µM
# In short: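 IC50 and maximal efficacy derive from four-parameter logistic modelling of titration curves, with reads scaled between DMSO-only wells (0%) and doxorubicin hydrochloride (100% inhibition). Compounds spanned up to 46 uM over 48 h.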
row,Structure (SMILES),Potency
1,CCN1CCC(n2cc(CNc3cc(Cl)c4ncc(C#N)c(Nc5ccc(F)c(Cl)c5)c4c3)nn2)CC1,31.6 µM (active)
2,Cc1nc2c(-c3cnc(N)nc3)nc(N3CCOCC3)nc2n1C(C)C,0.562 µM (active)
3,O=C1c2c(O)ccc(O)c2C(=O)c2c(NCCNCCO)ccc(NCCNCCO)c21,4.11 µM (active) and 3.98 µM (active)
4,O=C1CCC[C@@H]2[C@H]3CCC[N+]4([O-])CCC[C@@H](CN12)[C@@H]34 (stereo partly specified),inactive
5,CN1CCc2c(n(Cc3ccc(C(=O)NO)cc3)c3ccccc23)C1,25.1 µM (active)
6,Nc1nccc(Oc2ccc(NC(=O)c3c[nH]cc(-c4ccc(F)cc4)c3=O)cc2F)c1Cl,10 µM (active)
7,CC(C)C(=O)Nc1ccc([N+](=O)[O-])c(C(F)(F)F)c1,inactive
8,O=C(Nc1ccc([N+](=O)[O-])cc1Cl)c1cc(Cl)ccc1O,224 nM (active) and 1 µM (active)
9,COc1ccccc1[C@H](c1cccc2ccccc12)[C@@](C)(C#N)C(=O)N1CCC(c2cccc(C(F)(F)F)c2)CC1,inactive
10,Cc1cc(-c2ccc(CC(=O)Nc3ccc(-c4cccnc4)cc3)cc2)ccn1,inactive
11,CCCCCCCCCCCC(CC1OC(=O)C1CCCCCC)OC(=O)C(CC(C)C)NC=O (stereo unspecified),inactive
12,COc1cc(OC)c(NC(=O)Nc2cc(C)on2)cc1Cl,inactive
13,O=C(NCc1ccncc1)C12C[C@H]3C[C@@H](C1)CC(c1ccc(Cl)cc1)(C3)C2,inactive
14,O=c1c(O)c(-c2ccc(O)c(O)c2)oc2cc(O)ccc12,inactive
15,Cc1cc(Nc2cc(N3CCN(C)CC3)nc(Sc3ccc(NC(=O)C4CC4)cc3)n2)n[nH]1,15.8 µM (active)
16,COc1cc2ncnc(-n3nc(-c4ccccn4)nc3N)c2cc1OC,inactive
17,NCCCC(O)(P(=O)(O)O)P(=O)(O)O,inactive
18,CCCCC(C)(C)[C@H](O)C=C[C@H]1[C@H](O)CC(=O)[C@H]1CC=CCCCC(=O)O,inactive
19,CCc1c2c(nc3ccc(O)cc13)-c1cc3c(c(=O)n1C2)COC(=O)[C@]3(O)CC,1.26 µM (active)
20,OC[C@H]1OC(O)C[C@@H](O)[C@H]1O (stereo partly specified),inactive
21,Oc1cc(-c2nc(-c3ccccc3)[nH]c2-c2ccncc2)ccc1Cl,28.2 µM (active)
22,Nc1nc(NCCNc2ncc(-n3ccnc3)c(-c3ccc(Cl)cc3Cl)n2)ccc1[N+](=O)[O-],inactive
23,CCN(CC)CCCCNc1nc2cc(Cl)c(Cl)cc2nc1-c1ccc(-c2cccs2)s1,7.08 µM (active)
24,COc1ccc2c(c1)CC[C@@H](CN(C)CC(=O)O)[C@H]2c1ccccc1,inactive
25,Nc1nc2c(c(=O)[nH]1)N(C=O)[C@H](CNc1ccc(C(=O)N[C@@H](CCC(=O)O)C(=O)O)cc1)CN2,inactive
26,CC1(COc2ccc3c(c2)ncn3-c2ccc3cccc(N4CCC(N)CC4)c3n2)COC1,14.1 µM (active)
27,C[N+](C)([O-])CCNc1ccc(NCC[N+](C)(C)[O-])c2c1C(=O)c1c(O)ccc(O)c1C2=O,inactive
